Data published in the supplement of paper PMC10849652.
About 7,900 targets were measured; listed, in parts, are those with a hit and a random draw of the rest. About 0.6% of all pairs of compound and target were hits. Values without a mark were called inactive.

Experiments:
Experiment in all cases: log2 fold change, soluble protein after heating vs DMSO (PISA); higher = thermal stabilisation; K562 cells, 10 uM, 30 min; active = over 0.2 and 3.5 SD of the protein, either way, in both replicates (recomputed)
[1] = compound: CC1=C(C=C(C=C1)NC(=O)C2=CC(=CC=C2)C(C)(C)C#N)NC3=CC4=C(C=C3)N=CN(C4=O)C
Outline: (§1)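 K562 cells at 2×10^6 cells/mL were treated with 10 μM compound for 30 min. Aliquots were heated for 3 min across 48°C-58°C, pooled, and extracted in PBS with 0.5% NP-40 at 4°C; soluble protein was the supernatant after 21,000xg for 90 min. Soluble protein was quantified by TMTpro 16plex LC-MS/MS with channel sums equalised, and reported as log2 fold change in thermal stability against DMSO controls, with values from duplicates.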

[2] = compound: CC1=C(C=C(C=C1)NC(=O)C2=CC(=CC=C2)N(C)C)NC(=O)C3=CC=C(C=C3)O
Outline: as §1

[3] = compound: CC1=CC=C(C=C1)SC2=C3C=C(SC3=CN=C2)C(=O)N
Outline: as §1

[4] = compound: CC1=NC(=CC=C1)C2=C(N=C(N2)C(C)(C)C)C3=CC4=NC=CN=C4C=C3
Outline: as §1

Nexturastat A = compound: CCCCN(Cc1ccc(C(=O)NO)cc1)C(=O)Nc1ccccc1 [Nexturastat A]
Outline: as §1

vemurafenib = compound: CCCS(=O)(=O)Nc1ccc(F)c(C(=O)c2c[nH]c3ncc(-c4ccc(Cl)cc4)cc23)c1F [vemurafenib]
Outline: as §1

[5] = compound: CCCS(=O)(=O)Nc1ccc(F)c(C(=O)c2c[nH]c3ncc(Cl)cc23)c1F
Outline: as §1

[6] = compound: CCCc1cc(C)[nH]c(=O)c1CNC(=O)c1cc(-c2ccnc(N3CCN(C)CC3)c2)cc2c1cnn2C(C)C
Outline: as §1

givinostat = compound: CCN(CC)Cc1ccc2cc(COC(=O)Nc3ccc(C(=O)NO)cc3)ccc2c1 [givinostat]
Outline: as §1

barasertib = compound: CCN(CCCOc1ccc2c(Nc3cc(CC(=O)Nc4cccc(F)c4)[nH]n3)ncnc2c1)CCOP(=O)(O)O [barasertib]
Outline: as §1

[7] = compound: CC[C@@H]1C(=O)N(C)c2cnc(Nc3ccc(C(=O)NC4CCN(C)CC4)cc3OC)nc2N1C1CCCC1
Outline: as §1

volasertib = compound: CC[C@@H]1C(=O)N(C)c2cnc(Nc3ccc(C(=O)N[C@H]4CC[C@H](N5CCN(CC6CC6)CC5)CC4)cc3OC)nc2N1C(C)C [volasertib]
Outline: as §1

[8] = compound: CC[C@H](C)N1C=C(C2=C(C=C(C=C21)C3=CN=C(C=C3)N4CCNCC4)C(=O)NCC5=C(C=C(NC5=O)C)C)C
Outline: as §1

epoxomicin = compound: CC[C@H](C)[C@@H](C(=O)N[C@@H]([C@@H](C)O)C(=O)N[C@@H](CC(C)C)C(=O)[C@]1(CO1)C)NC(=O)[C@H]([C@@H](C)CC)N(C)C(=O)C [epoxomicin]
Outline: as §1

[9] = compound: CCn1c(C(=O)N(C2CC2)C2CC2)cc2c3c(ncn3C)c(Nc3cc(C)n(C)n3)nc21
Outline: as §1

[10] = compound: CCn1cc(-c2ccnc3[nH]c(-c4cccc(CN(C)C)c4)cc23)c(-c2ccc(NC(=O)N(C)C)cc2)n1
Outline: as §1

[11] = compound: CN(C)CC(=O)Nc1ccc2[nH]c(=O)c3ccccc3c2c1
Outline: as §1

rosiglitazone = compound: CN(CCOC1=CC=C(C=C1)C[C@H]2C(=O)NC(=O)S2)C3=CC=CC=N3 (racemic) [rosiglitazone]
Outline: as §1

[12] = compound: CN1C2=C(C3=C1C(=O)N(N=C3)CC4=CC(=CC=C4)N)SC(=C2)S(=O)C
Outline: as §1

[13] = compound: CN1CCC(CNc2ccc3ncc(-c4cccc(OC(F)(F)F)c4)n3n2)CC1
Outline: as §1

Chain of UniProt P11233 (P11233 whole entry, looked up): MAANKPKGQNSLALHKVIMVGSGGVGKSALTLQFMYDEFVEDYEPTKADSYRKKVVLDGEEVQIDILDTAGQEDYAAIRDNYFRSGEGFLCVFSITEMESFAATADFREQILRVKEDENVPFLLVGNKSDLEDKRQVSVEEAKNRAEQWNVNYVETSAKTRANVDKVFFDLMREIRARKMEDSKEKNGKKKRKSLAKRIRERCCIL
Chain of UniProt Q04206 (Q04206 whole entry, looked up): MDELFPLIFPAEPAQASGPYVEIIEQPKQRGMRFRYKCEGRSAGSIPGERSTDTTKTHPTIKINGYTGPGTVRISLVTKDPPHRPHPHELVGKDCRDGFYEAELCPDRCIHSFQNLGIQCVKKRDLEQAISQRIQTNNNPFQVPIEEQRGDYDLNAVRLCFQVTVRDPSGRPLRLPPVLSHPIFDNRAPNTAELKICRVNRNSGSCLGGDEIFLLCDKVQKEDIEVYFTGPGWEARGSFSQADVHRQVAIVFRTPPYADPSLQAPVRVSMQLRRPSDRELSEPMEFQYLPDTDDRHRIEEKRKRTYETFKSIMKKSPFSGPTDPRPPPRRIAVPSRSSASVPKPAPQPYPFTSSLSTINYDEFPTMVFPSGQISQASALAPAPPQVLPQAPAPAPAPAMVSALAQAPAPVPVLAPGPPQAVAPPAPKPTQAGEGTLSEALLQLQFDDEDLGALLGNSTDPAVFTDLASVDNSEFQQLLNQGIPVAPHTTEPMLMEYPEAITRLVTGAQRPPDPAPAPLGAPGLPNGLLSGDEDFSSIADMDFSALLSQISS
Chain of UniProt Q9NPQ8 (Q9NPQ8 whole entry, looked up): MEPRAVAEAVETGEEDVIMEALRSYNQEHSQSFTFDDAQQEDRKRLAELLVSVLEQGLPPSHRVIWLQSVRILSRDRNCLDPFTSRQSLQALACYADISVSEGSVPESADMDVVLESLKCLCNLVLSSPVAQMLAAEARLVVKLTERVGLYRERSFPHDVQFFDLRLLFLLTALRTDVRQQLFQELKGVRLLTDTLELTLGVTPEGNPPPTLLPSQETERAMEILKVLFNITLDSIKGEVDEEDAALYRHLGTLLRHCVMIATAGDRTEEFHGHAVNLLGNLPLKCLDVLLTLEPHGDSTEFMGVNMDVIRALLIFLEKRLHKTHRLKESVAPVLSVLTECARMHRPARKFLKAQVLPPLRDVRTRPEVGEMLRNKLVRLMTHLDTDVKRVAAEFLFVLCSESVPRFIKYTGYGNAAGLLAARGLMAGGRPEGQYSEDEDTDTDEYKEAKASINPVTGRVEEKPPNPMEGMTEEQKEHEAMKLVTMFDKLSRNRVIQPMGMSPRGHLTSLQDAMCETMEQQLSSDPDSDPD
Chain of UniProt O15027 (O15027 whole entry, looked up): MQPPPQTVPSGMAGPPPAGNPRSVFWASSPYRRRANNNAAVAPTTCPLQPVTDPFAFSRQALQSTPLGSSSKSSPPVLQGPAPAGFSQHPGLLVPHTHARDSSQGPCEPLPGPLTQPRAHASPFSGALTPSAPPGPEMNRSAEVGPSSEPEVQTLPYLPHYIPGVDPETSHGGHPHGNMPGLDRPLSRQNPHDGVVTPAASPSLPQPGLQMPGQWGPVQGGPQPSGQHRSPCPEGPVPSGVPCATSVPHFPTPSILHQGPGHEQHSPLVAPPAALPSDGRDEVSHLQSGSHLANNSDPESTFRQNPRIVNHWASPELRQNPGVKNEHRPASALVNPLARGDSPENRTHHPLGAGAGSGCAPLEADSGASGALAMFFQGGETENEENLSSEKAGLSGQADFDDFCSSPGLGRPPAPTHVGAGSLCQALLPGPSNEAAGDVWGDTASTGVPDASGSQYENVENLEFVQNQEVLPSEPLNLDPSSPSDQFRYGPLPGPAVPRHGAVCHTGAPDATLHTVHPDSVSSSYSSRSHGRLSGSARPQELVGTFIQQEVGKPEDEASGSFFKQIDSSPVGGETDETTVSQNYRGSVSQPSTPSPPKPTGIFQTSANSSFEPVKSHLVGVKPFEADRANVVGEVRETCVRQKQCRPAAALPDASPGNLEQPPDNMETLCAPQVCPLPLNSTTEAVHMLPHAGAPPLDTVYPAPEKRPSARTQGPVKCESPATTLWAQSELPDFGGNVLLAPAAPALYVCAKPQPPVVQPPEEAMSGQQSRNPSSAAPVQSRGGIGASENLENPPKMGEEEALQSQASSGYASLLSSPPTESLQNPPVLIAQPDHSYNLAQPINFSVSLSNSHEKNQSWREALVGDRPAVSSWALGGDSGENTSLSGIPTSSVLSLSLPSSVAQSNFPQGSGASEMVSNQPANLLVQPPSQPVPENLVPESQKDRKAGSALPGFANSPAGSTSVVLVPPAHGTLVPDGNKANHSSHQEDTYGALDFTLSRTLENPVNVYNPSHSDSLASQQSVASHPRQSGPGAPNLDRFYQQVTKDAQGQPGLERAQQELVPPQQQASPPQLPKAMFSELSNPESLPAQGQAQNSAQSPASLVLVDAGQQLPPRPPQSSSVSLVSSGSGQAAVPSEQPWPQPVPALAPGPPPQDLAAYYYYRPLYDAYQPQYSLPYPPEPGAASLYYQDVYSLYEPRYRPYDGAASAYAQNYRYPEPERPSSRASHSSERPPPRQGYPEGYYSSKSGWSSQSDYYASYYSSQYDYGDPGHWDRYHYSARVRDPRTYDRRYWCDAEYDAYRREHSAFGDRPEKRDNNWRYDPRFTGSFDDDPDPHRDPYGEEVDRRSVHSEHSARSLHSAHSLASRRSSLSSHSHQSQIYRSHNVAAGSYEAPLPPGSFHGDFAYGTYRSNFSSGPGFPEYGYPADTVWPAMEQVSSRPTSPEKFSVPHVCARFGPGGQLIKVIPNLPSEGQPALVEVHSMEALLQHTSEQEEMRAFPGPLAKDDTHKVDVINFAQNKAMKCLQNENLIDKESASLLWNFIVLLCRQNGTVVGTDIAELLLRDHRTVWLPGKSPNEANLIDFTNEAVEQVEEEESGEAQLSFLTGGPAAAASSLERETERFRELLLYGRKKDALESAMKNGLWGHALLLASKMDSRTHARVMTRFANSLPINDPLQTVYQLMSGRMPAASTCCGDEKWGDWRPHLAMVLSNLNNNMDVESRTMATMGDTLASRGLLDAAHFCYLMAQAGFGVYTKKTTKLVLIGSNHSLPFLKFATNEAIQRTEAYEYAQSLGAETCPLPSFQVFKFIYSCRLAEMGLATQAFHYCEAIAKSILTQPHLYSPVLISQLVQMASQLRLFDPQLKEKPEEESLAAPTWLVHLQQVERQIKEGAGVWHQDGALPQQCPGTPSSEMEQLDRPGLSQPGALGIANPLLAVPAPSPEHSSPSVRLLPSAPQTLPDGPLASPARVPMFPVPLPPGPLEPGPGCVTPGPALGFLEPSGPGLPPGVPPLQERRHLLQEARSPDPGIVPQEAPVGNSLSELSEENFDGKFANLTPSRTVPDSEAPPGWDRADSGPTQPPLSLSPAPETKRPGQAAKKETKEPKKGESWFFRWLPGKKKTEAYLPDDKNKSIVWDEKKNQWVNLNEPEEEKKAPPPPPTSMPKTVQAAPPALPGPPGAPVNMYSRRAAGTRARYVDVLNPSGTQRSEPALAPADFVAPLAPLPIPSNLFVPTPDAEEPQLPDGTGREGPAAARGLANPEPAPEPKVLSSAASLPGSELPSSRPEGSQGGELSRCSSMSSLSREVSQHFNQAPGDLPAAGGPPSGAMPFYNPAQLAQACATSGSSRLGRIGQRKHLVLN
Chain of UniProt Q9BWF3 (Q9BWF3 whole entry, looked up): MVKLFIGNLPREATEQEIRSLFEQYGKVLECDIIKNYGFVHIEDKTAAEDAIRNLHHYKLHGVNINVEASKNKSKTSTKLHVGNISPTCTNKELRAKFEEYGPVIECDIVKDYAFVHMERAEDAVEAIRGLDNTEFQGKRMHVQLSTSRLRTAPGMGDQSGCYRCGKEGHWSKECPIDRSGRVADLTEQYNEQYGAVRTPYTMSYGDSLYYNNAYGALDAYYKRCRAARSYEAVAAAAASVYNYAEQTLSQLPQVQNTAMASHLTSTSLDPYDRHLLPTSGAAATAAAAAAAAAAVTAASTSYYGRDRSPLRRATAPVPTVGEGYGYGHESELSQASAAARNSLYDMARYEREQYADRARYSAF
Chain of UniProt Q01974 (Q01974 whole entry, looked up): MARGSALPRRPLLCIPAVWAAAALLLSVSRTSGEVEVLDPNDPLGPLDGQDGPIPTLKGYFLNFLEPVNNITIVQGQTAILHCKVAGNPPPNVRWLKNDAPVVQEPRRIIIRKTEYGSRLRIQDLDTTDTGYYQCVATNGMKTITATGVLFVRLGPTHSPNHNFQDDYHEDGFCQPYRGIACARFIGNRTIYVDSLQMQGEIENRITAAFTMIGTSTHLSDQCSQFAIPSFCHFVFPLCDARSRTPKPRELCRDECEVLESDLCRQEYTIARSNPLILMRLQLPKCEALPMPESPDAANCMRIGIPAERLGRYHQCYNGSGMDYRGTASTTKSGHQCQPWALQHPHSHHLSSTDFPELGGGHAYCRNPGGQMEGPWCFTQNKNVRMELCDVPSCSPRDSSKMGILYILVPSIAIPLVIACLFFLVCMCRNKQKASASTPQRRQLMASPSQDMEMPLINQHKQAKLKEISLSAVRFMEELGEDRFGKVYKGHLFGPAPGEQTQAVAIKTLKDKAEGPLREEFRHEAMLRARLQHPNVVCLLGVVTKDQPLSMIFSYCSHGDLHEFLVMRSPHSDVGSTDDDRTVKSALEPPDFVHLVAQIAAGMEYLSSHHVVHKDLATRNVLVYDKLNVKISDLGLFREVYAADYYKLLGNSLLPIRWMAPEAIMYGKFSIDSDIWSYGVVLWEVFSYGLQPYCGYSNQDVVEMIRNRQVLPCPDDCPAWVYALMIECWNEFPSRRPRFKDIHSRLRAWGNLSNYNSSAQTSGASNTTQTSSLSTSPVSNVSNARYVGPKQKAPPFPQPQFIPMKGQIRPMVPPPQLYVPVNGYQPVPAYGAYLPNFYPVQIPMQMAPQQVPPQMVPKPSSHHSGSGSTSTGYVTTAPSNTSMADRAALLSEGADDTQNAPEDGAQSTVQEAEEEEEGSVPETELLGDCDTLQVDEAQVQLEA

Target | log2 fold change [1] | log2 fold change [2] | log2 fold change [3] | log2 fold change [4] | log2 fold change (Nexturastat A) | log2 fold change (vemurafenib) | log2 fold change [5] | log2 fold change [6] | log2 fold change (givinostat) | log2 fold change (barasertib) | log2 fold change [7] | log2 fold change (volasertib) | log2 fold change [8] | log2 fold change (epoxomicin) | log2 fold change [9] | log2 fold change [10] | log2 fold change [11] | log2 fold change (rosiglitazone) | log2 fold change [12] | log2 fold change [13]
SEC16A isoform 5 (UniProt O15027) | -0.079 | -0.042 | 0.036 | -0.001 | 0.044 | 0.035 | -0.031 | 0.061 | 0.09 | 0.043 | -0.058 | -0.271 | 0.051 | -0.04 | -0.146 | -0.048 | 0.1 | 0.06 | 0.078 | -0.047
RALA (UniProt P11233) | -0.007 | -0.006 | 0.02 | 0.132 | 0.021 | -0.031 | 0.05 | 0.019 | -0.002 | -0.001 | 0.084 | 0.025 | -0.044 | -0.054 | 0.021 | 0.029 | -0.029 | -0.021 | -0.115 | 0.434 (active)
RBM4 (UniProt Q9BWF3) | -0.041 | -0.033 | -0.061 | -0.034 | 0.081 | 0.01 | 0.052 | 0.003 | 0.071 | 0.018 | -0.043 | -0.3 (active) | 0.057 | -0.018 | -0.079 | 0.059 | -0.024 | -0.034 | 0.129 | -0.091
RBM8A (UniProt Q9Y5S9) | -0.025 | -0.024 | -0.02 | 0.075 | -0.069 | 0.024 | -0.001 | 0.04 | -0.032 | 0.043 | -0.051 | -0.041 | 0.038 | 0.005 | 0.021 | 0.014 | -0.037 | -0.004 | -0.035 | 0.065
RHEB (UniProt Q15382) | 0.008 | -0.002 | 0.008 | 0.052 | -0.277 (active) | -0.004 | 0.021 | -0.026 | -0.009 | 0.014 | 0.038 | 0.013 | -0.014 | 0.002 | 0.022 | 0.02 | 0.016 | 0.026 | -0.068 | -0.003
ROR2 (UniProt Q01974) | 0.022 | -0.061 | 0.001 | -0.009 | -0.109 | 0.018 | 0.007 | 0.078 | 0.033 | 0.003 | -0.107 | -0.123 | 0.129 | 0.035 | -0.012 | -0.015 | -0.01 | 0.036 | -0.069 | -0.089
RIC8A isoform 3 (UniProt Q9NPQ8) | 0.074 | -0.051 | 0.024 | 0.023 | 0.198 | 0.028 | 0.085 | 0.111 | 0.028 | 0.073 | -0.149 | -0.526 (active) | 0.11 | 0.061 | -0.009 | 0.036 | 0.011 | 0.095 | -0.005 | -0.186
RELA (UniProt Q04206) | 0.013 | 0 | 0.016 | 0.014 | 0.028 | 0.014 | 0.067 | 0.021 | 0.015 | 0.013 | -0.063 | -0.263 (active) | 0.013 | 0.025 | 0.027 | -0.043 | -0.019 | 0.039 | -0.009 | -0.011
